Results on 44 compounds are retold here after PubChem BioAssay (EPA / NIEHS).

“And” between values parts separate entries of the source, which are not always exact repeats. Equal values may be shown once. The source holds several records for some structures; these can differ, active in one and inactive in another. The source made the active and inactive calls. Rule for the calls: active = hit-call score of the fitted dose curve at least 0.9, where 1 is the maximum; inactive = score below 0.9.

What is called AC50 is the concentration giving half of the maximal activity seen.

Assay [1] can be described thus: APR_HepG2_MicrotubuleCSK_72hr: Apredica 72-hour HepG2 Assay for Microtubule CSK Stabilty (AID 2282919). Particulars: HepG2 microtubule cytoskeleton, high-content imaging, actives raise or lower the signal. The gist of the method: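 Read-out is tubulin fluorescence intensity from high-content imaging of HepG2 cells, with nuclei identified by Hoechst 33342. Treatment lasts 72 h at 0.39–200 uM, and curves are fitted bidirectionally against the DMSO negative control.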

Assay [2] is described as follows: APR_HepG2_P-H2AX_24hr: Apredica 24-hour HepG2 Assay for H2AX Phosphorylation (AID 2282920). The conditions noted are these: high-content imaging, actives raise or lower the signal. In a few lines:
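High-content imaging of phospho-histone H2A.x immunofluorescence, nuclei counterstained with Hoechst 33342, in fixed HepG2 cells. Compounds ran 0.39–200 uM in duplicate for 24 h, final DMSO 0.5%. Signal change fitted both directions against DMSO.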

Assay [3] is described as follows: APR_HepG2_StressKinase_72hr: Apredica 72-hour HepG2 Assay for Stress Kinase (AID 2282921). Particulars: HepG2 stress kinase (phospho-c-Jun) imaging, actives raise or lower the signal. The gist of the method:
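HepG2 cells treated 72 hr with 0.39–200 uM compound, 0.5% v/v DMSO, duplicate wells. After formaldehyde fixation and Triton permeabilization, stained with anti-phospho-c-Jun (1:500) and Cy3 secondary, imaged at 20x. Fitted in both directions against DMSO.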

Assay [4] can be described thus: APR_HepG2_StressKinase_24hr: Apredica 24-hour HepG2 Assay for Stress Kinase (AID 2282922). Particulars: HepG2 stress kinase (phospho-c-Jun) imaging, actives raise or lower the signal. The gist of the method: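 HepG2, 24 hr dosing, 0.39–200 uM in duplicate, 0.5% DMSO; formaldehyde fix (3.7%), 0.5% Triton X-100; anti-phospho-c-Jun + Cy3 secondary, Hoechst counterstain; ArrayScan imaging; bidirectional curve fit vs DMSO baseline.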

A short description of assay [5]: APR_HepG2_p53Act_72hr: Apredica 72-hour HepG2 Assay for p53 Activation (AID 2282923).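 Note: average cellular p53 protein immunofluorescence intensity in HepG2 cells.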 The conditions noted are these: high-content imaging, actives raise or lower the signal. In a few lines:
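HepG2 cells exposed 72 h to 0.39–200 uM in 0.5% DMSO, duplicates. Fixed, permeabilized cells immunostained for p53 (Cy5) with Hoechst; imaged at 20x, fluorescence analyzed bidirectionally against DMSO.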

Assay [6] in a line: APR_HepG2_MitoMass_72hr: Apredica 72-hour HepG2 Assay for Mitochondrial Mass (AID 2282924).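 Note: MitoTracker Red CMXRos stain intensity per cell imaged as mitochondrial mass.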 Particulars: high-content imaging, actives raise or lower the signal. The gist of the method: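 HepG2, 72 hr cmpd, 10 conc 0.39–200 uM in dup, DMSO 0.5% v/v. MitoTracker Red CMXRos 250 nM 30 min pre-fix; formaldehyde 3.7% fix 30 min RT. HCS imaging, gain/loss fit vs DMSO.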
Assay [7] in a line: ATG_CRE_CIS: Attagene CIS-FACTORIAL HepG2 Assay for human cAMP Responsive Element (CRE) binding protein 3 (AID 2282926). Particulars: HepG2 CRE cis-reporter, Attagene multiplexed mRNA; actives raise or lower the signal. In a few lines:
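Multiplexed transcription-unit reporters transfected into HepG2; 24 h dosing; RT-PCR/capillary electrophoresis fluorescence read-out; bidirectional fit vs DMSO.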

Assay [8] addresses CCAAT/enhancer-binding protein beta (Homo sapiens) (UniProt P17676). Description: ATG_C_EBP_CIS: Attagene CIS-FACTORIAL HepG2 Assay for human CCAAT/Enhancer Binding Protein (C/EBP) beta (AID 2282927). Particulars: HepG2 Attagene cis-factorial transcription factor reporter; actives raise or lower the signal. In a few lines:
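Endogenous C/EBPb-driven reporter transcripts measured in transfected human HepG2 cells at 24 h via RT-PCR and capillary electrophoresis of labelled fragments. Activity fitted in both directions relative to DMSO baseline.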

Assay [9] is described as follows: ATG_CMV_CIS: Attagene CIS-FACTORIAL HepG2 Assay for human CMV (Internal Marker) (AID 2282928).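 Note: endpoint acts as a background internal control marker rather than a target.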 The conditions noted are these: HepG2 CMV promoter reporter, transcription factor profiling; actives raise or lower the signal. In a few lines:
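After transient transfection of HepG2 with reporter transcription units driven by cis-regulatory promoters, cells receive test chemical for 24 h. Labeled reporter amplicons, digested with HpaI, are sized and quantified by capillary electrophoresis against DMSO.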

Assay [10] can be described thus: ATG_DR4_LXR_CIS: Attagene CIS-FACTORIAL HepG2 Assay for human Liver X Receptor (LXR), DR4 submotif (AID 2282929). The conditions noted are these: HepG2 Attagene DR4 cis-reporter, mRNA transcription; actives raise or lower the signal. In a few lines:
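HepG2 cells transiently transfected with cis-promoter-driven multiplexed reporter units (DR4 element) were dosed for 24 h. Reporter mRNA was quantified by RT-PCR, fluorescent primer extension, HpaI digestion and capillary electrophoresis; bidirectional fitting versus DMSO baseline.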

Sequence of CCAAT/enhancer-binding protein beta (Homo sapiens) (P17676 whole entry, looked up, the tested form may be a part): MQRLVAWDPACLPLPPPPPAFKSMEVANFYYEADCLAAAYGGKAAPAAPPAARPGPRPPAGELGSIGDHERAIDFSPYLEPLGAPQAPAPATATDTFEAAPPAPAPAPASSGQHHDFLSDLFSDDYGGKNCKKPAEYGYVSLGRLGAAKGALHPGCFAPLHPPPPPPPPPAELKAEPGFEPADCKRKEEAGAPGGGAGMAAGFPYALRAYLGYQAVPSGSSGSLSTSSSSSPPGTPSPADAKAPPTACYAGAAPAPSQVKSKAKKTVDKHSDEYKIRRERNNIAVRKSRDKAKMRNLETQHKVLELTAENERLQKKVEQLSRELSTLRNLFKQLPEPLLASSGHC

In the case of `O=C(O)C(F)(F)C(F)(F)C(F)(F)C(F)(F)C(F)(F)C(F)(F)C(F)(F)C(F)(F)C(F)(F)C(F)(F)F`, the outcome in assay [1], in [3], in [7] and in [8] was inactive. Also, the AC50 was 71.5 µM (active) in [2]; 73.8 µM (active) in assay [4]; 85.3 µM (active) in [5]; 72.9 µM (active) in [6]; 172 µM (active) in assay [8]; 50.4 µM (active) and 31.3 µM (active) in [9]. In addition, the AC50 in [10] was 24.6 µM (active) and 13.1 µM (active).

`CN(CCCC(=O)c1cccnc1)N=O`: the compound was called inactive in assay [7], in assay [8], in assay [9] and in [10].

As for `O=[N+]([O-])c1c(Cl)c(Cl)cc(Cl)c1Cl`, the result in assay [7], in assay [8] and in [10] was inactive. Further, the AC50 in assay [9] was 45.3 µM (active).

As to `Clc1ccc(C2(Cn3cncn3)CC(Br)CO2)c(Cl)c1` (stereo not drawn), the compound was classed as inactive in assay [7] and in assay [8]. Further, the concentration at half-maximal activity (AC50) in assay [9] is 99.5 µM (active); in assay [10], 68.1 µM (active).

Regarding `CNC`, the compound was called inactive in [7], in assay [8], in [9] and in assay [10].

`Nc1cccc(Cl)c1`: the call in [7], in assay [8], in assay [9] and in [10] was inactive.

`O=C(O)Cc1ccccc1`: the compound was classed as inactive in [7], in assay [8], in assay [9] and in [10].

With `CCOP(=S)(OCC)SCSP(=S)(OCC)OCC`, the result in assay [7], in assay [8], in assay [9] and in assay [10] was inactive.

Turning to `ClCCBr`, the outcome in assay [7], in assay [8], in assay [9] and in assay [10] was inactive.

Turning to `CCOP(OCC)OCC`, the call in [7], in assay [8], in assay [9] and in [10] was inactive.

On to `CCC[CH2][Sn]([CH2]CCC)([CH2]CCC)[O]C(=O)c1ccccc1`, for which the compound was called inactive in [7], in [9] and in assay [10]. In assay [8], the AC50 was 0.0581 µM (active).

As for `O=S(=O)(c1ccc(Cl)cc1)c1ccc(Cl)cc1`, the outcome in assay [7], in assay [8] and in [10] was inactive. Moreover, the AC50 in assay [9] is 16.5 µM (active).

For `O=[N+]([O-])c1ccc(O)c([N+](=O)[O-])c1`, the call in assay [7], in assay [8], in assay [9] and in [10] was inactive.

As for `Nc1ccc(-c2ccc(N)c(Cl)c2)cc1Cl`, the result in assay [7], in [8] and in assay [10] was inactive. Besides, the AC50 in assay [9] is 2.15 µM (active).

As to `CC(Br)C(=O)O` (stereo not drawn), the compound was called inactive in assay [7], in assay [8], in assay [9] and in assay [10].

Take `Clc1nc(Cl)nc(Cl)n1`: the outcome in [7], in assay [8], in assay [9] and in assay [10] was inactive.

As to `CC1CN1P(=O)(N1CC1C)N1CC1C` (stereo not drawn), the outcome in assay [7], in assay [8], in [9] and in assay [10] was inactive.

With `c1ccc(N=NNc2ccccc2)cc1`, the compound was classed as inactive in assay [7], in [8] and in [9]. Further, the AC50 in assay [10] was 115 µM (active).

Consider `Clc1ccc(COC(Cn2ccnc2)c2ccc(Cl)cc2Cl)cc1` (stereo not drawn), for which the compound was called inactive in assay [7], in [8] and in [9]. In [10], the AC50 was 4.8 µM (active).

On to `Fc1ccc(C2(Cn3cncn3)OC2c2ccccc2Cl)cc1` (stereo not drawn), for which the call in assay [7], in assay [8], in assay [9] and in assay [10] was inactive.

For `CC(=O)OC(c1ccccc1)C(Cl)(Cl)Cl` (stereo not drawn), the compound was called inactive in [7], in assay [8], in [9] and in [10].

With `CC(C)CCCCCCOC(=O)c1ccccc1C(=O)OCCCCCCC(C)C`, the call in [7], in assay [8], in [9] and in assay [10] was inactive.

On to `Cl/C=C\C[N+]12CN3CN(CN(C3)C1)C2`, for which the call in [7] and in [8] was inactive. Moreover, the AC50 in assay [9] is 170 µM (active); in assay [10], 41.7 µM (active).

`O=CC=O`: the outcome in assay [7], in assay [8], in assay [9] and in assay [10] was inactive.

As to `O=C(Cc1ccccc1)c1ccccc1`, the compound was classed as inactive in [7], in assay [8], in [9] and in assay [10].

For the compound `CC(=O)c1cc(C(C)(C)C)cc2c1CCC2(C)C`, the AC50 in [7] was 100 µM (active); in assay [8] it was 159 µM (active); in assay [9], 62.5 µM (active); in [10] it was 26.1 µM (active).

For the compound `CCCCCCCCCl`, the result in assay [7], in assay [8], in assay [9] and in assay [10] was inactive.

As to `CN(C)P(=O)(N(C)C)N(C)C`, the compound was called inactive in [7], in [8], in [9] and in assay [10].

As to `CC(C)OC(=O)Nc1ccccc1`, the result in assay [7], in assay [8], in assay [9] and in assay [10] was inactive.

Turning to `Oc1ccc(-c2ccccc2)cc1`, the compound was classed as inactive in assay [7], in assay [8] and in assay [10]. The AC50 in assay [9] is 44.9 µM (active).

`CCOP(=O)(CN(CCO)CCO)OCC`: the outcome in [7], in [8], in assay [9] and in [10] was inactive.

For `CC(=[OH+])/C=C(/C)[O-].CC(=[OH+])/C=C(/C)[O-].CC(=[OH+])/C=C(/C)[O-].[Fe]`, the outcome in assay [7], in [8], in [9] and in [10] was inactive.

Regarding `COS(=O)(=O)c1ccc(C)cc1`, the compound was classed as inactive in assay [7], in assay [8], in assay [9] and in assay [10].

As to `CCOC(=O)/C=C(C)/C=C/C[C@@H](C)CCCC(C)C`, the AC50 in assay [7] was 23.5 µM (active); in assay [8], 179 µM (active); in assay [9], 132 µM (active); in assay [10], 53.5 µM (active).

Turning to `C[C@@H](Oc1ccc(Cl)cc1Cl)C(=O)O`, the compound was classed as inactive in assay [7], in assay [8], in [9] and in assay [10].

As for `C=CC#N`, the outcome in assay [7], in [8], in assay [9] and in assay [10] was inactive.

In the case of `COc1ccc(OC)c(C=O)c1`, the compound was called inactive in assay [7], in assay [8], in assay [9] and in [10].

Regarding `C[C@H]1O[C@@H](O[C@H]2[C@@H](O)C[C@H](O[C@H]3[C@@H](O)C[C@H](O[C@H]4CC[C@@]5(C)[C@H](CC[C@@H]6[C@@H]5CC[C@]5(C)[C@@H](C7=CC(=O)OC7)CC[C@]65O)C4)O[C@@H]3C)O[C@@H]2C)C[C@H](O)[C@@H]1O`, the compound was classed as inactive in [7] and in assay [9]. Also, the half-maximal activity concentration (AC50) in assay [8] was 2.99 µM (active); in assay [10] it was 0.0564 µM (active).

Consider `CCCCC(CC)CO[N+](=O)[O-]` (stereo not drawn), for which the outcome in assay [7], in assay [8], in assay [9] and in assay [10] was inactive.

Consider `CCOC(=O)CP(=O)(OCC)OCC`, for which the call in [7], in [8], in [9] and in [10] was inactive.

Consider `CCCCCCCCSC(=O)Oc1cc(Cl)nnc1-c1ccccc1`, for which the compound was called inactive in assay [7] and in [8]. For the same compound, the results for the AC50 in assay [9] and in assay [10] were 171 µM (active) and 159 µM (active), respectively.

For `CCSC(C)CC1CC(=O)C(C(CC)=NOC/C=C/Cl)=C(O)C1` (stereo not drawn), the compound was called inactive in assay [7], in assay [8], in assay [9] and in [10].

Regarding `O=C(c1ccccc1)C(Cl)Cl`, the compound was classed as inactive in [7] and in [8]. Also, the results for the AC50 in assay [9] and in [10] were 28.7 µM (active) and 8.03 µM (active), respectively.

In the case of `CCOP(=S)(OCC)SCCS(=O)(=O)CC`, the call in assay [7], in assay [8], in assay [9] and in assay [10] was inactive.
